Changes are numbered by the printed parent chain.
What was measured:
Assay in all cases: PBM; 200 nM protein, PBS
Conditions in all cases: dsDNA, one strand shown
ALX1 [1] = target: ALX1 (Homo sapiens, UniProt Q15699 118-204, L144V)
ALX1 [2] = target: ALX1 (Homo sapiens, UniProt Q15699 118-204, L144R)
ALX1 [3] = target: ALX1 (Homo sapiens, UniProt Q15699 118-204)
ALX3 [4] = target: ALX3 (Homo sapiens, UniProt O95076 139-225, N203Q)
HOXD13 [5] = target: HOXD13 (Homo sapiens, UniProt P35453 263-343, T313R)
Sequence of HOXD13 (Homo sapiens, UniProt P35453 263-343, T313R) (P35453 263-343 T313R): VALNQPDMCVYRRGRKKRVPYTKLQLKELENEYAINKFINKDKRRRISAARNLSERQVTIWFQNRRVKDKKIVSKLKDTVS

HOXD13 [6] = target: HOXD13 (Homo sapiens, UniProt P35453 263-343)
Sequence of HOXD13 (Homo sapiens, UniProt P35453 263-343) (P35453 263-343): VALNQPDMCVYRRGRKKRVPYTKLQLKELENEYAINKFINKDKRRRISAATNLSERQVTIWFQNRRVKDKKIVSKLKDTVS

ALX3 [7] = target: ALX3 (Homo sapiens, UniProt O95076 139-225)
Sequence of ALX3 (Homo sapiens, UniProt O95076 139-225) (O95076 139-225): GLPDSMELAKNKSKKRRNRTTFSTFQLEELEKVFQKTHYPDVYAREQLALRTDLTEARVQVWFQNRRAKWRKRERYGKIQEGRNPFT

ALX3 [8] = target: ALX3 (Homo sapiens, UniProt O95076 139-225, L168Q)
Sequence of ALX3 (Homo sapiens, UniProt O95076 139-225, L168Q) (O95076 139-225 L168Q): as the sequence (O95076 139-225) above, with L30Q counted along it

HOXD13 [9] = target: HOXD13 (Homo sapiens, UniProt P35453 263-343, T313A)
Sequence of HOXD13 (Homo sapiens, UniProt P35453 263-343, T313A) (P35453 263-343 T313A): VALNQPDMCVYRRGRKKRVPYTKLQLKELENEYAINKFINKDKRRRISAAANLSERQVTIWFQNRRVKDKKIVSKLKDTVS

ALX3 [10] = target: ALX3 (Homo sapiens, UniProt O95076 139-225, L168V)
Sequence of ALX3 (Homo sapiens, UniProt O95076 139-225, L168V) (O95076 139-225 L168V): as the sequence (O95076 139-225) above, with L30V counted along it

ALX3 [11] = target: ALX3 (Homo sapiens, UniProt O95076 139-225, N203S)
Sequence of ALX3 (Homo sapiens, UniProt O95076 139-225, N203S) (O95076 139-225 N203S): as the sequence (O95076 139-225) above, with N65S counted along it

PROP1 [12] = target: PROP1 (Homo sapiens, UniProt O75360 56-141)
Sequence of PROP1 (Homo sapiens, UniProt O75360 56-141) (O75360 56-141): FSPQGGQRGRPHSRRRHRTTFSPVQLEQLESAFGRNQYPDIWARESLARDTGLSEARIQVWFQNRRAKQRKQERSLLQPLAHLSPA

PROP1 [13] = target: PROP1 (Homo sapiens, UniProt O75360 56-141, R99H)
Sequence of PROP1 (Homo sapiens, UniProt O75360 56-141, R99H) (O75360 56-141 R99H): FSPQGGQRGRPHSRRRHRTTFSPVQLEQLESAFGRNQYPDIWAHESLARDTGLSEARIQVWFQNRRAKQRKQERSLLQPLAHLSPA

PROP1 [14] = target: PROP1 (Homo sapiens, UniProt O75360 56-141, F88S)
Sequence of PROP1 (Homo sapiens, UniProt O75360 56-141, F88S) (O75360 56-141 F88S): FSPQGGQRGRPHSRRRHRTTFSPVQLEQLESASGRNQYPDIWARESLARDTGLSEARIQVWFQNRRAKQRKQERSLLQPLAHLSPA

NKX2-6 [15] = target: T1, NKX2-6 (Homo sapiens, UniProt A6NCS4 118-204)
T1 sequence: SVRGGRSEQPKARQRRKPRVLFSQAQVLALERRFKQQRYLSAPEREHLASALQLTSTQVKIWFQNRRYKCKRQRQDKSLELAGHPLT

NKX2-6 [16] = target: T2, NKX2-6 (Homo sapiens, UniProt A6NCS4 118-204, F151L)
T2 sequence: T1 sequence with F34L

Sequence of ALX1 (Homo sapiens, UniProt Q15699 118-204, L144V) (Q15699 118-204 L144V): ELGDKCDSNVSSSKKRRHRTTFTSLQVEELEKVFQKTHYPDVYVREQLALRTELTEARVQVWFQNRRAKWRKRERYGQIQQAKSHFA
Sequence of ALX3 (Homo sapiens, UniProt O95076 139-225, N203Q) (O95076 139-225 N203Q): as the sequence (O95076 139-225) above, with N65Q counted along it
Sequence of ALX1 (Homo sapiens, UniProt Q15699 118-204, L144R) (Q15699 118-204 L144R): as the sequence (Q15699 118-204 L144V) above, with V27R counted along it
Sequence of ALX1 (Homo sapiens, UniProt Q15699 118-204) (Q15699 118-204): as the sequence (Q15699 118-204 L144V) above, with V27L counted along it

## CACAGAGC
ALX1 [1]
  binding signal: 6.53 upbm affinity estimate (log intensity, higher = more binding, comparable within an allelic series)
ALX1 [2]
  binding signal: 6.53 upbm affinity estimate (log intensity, higher = more binding, comparable within an allelic series)
ALX1 [3]
  binding signal: 6.59 upbm affinity estimate (log intensity, higher = more binding, comparable within an allelic series)

## CTGGGCGA
ALX1 [1]
  binding signal: 6.34 upbm affinity estimate (log intensity, higher = more binding, comparable within an allelic series)
ALX1 [2]
  binding signal: 6.37 upbm affinity estimate (log intensity, higher = more binding, comparable within an allelic series)
ALX1 [3]
  binding signal: 6.87 upbm affinity estimate (log intensity, higher = more binding, comparable within an allelic series)

## CCAGCGGC
ALX1 [1]
  binding signal: 6.38 upbm affinity estimate (log intensity, higher = more binding, comparable within an allelic series)
ALX1 [2]
  binding signal: 6.67 upbm affinity estimate (log intensity, higher = more binding, comparable within an allelic series)
ALX1 [3]
  binding signal: 6.48 upbm affinity estimate (log intensity, higher = more binding, comparable within an allelic series)

## GCTTCGAC
ALX3 [4]
  binding signal: 7.77 upbm affinity estimate (log intensity, higher = more binding, comparable within an allelic series)
HOXD13 [5]
  binding signal: 9.46 upbm affinity estimate (log intensity, higher = more binding, comparable within an allelic series)
HOXD13 [6]
  binding signal: 9.32 upbm affinity estimate (log intensity, higher = more binding, comparable within an allelic series)
ALX3 [7]
  binding signal: 7.65 upbm affinity estimate (log intensity, higher = more binding, comparable within an allelic series)
ALX3 [8]
  binding signal: 7.79 upbm affinity estimate (log intensity, higher = more binding, comparable within an allelic series)
HOXD13 [9]
  binding signal: 9.54 upbm affinity estimate (log intensity, higher = more binding, comparable within an allelic series)
ALX3 [10]
  binding signal: 7.79 upbm affinity estimate (log intensity, higher = more binding, comparable within an allelic series)
ALX3 [11]
  binding signal: 7.83 upbm affinity estimate (log intensity, higher = more binding, comparable within an allelic series)

## CCTTTAAC
ALX1 [1]
  binding signal: 8.41 upbm affinity estimate (log intensity, higher = more binding, comparable within an allelic series)
ALX1 [2]
  binding signal: 8.36 upbm affinity estimate (log intensity, higher = more binding, comparable within an allelic series)
ALX1 [3]
  binding signal: 8.65 upbm affinity estimate (log intensity, higher = more binding, comparable within an allelic series)

## CGTATAAG
ALX1 [1]
  binding signal: 8.14 upbm affinity estimate (log intensity, higher = more binding, comparable within an allelic series)
ALX1 [2]
  binding signal: 8.05 upbm affinity estimate (log intensity, higher = more binding, comparable within an allelic series)
ALX1 [3]
  binding signal: 8.12 upbm affinity estimate (log intensity, higher = more binding, comparable within an allelic series)

## ATAATAAG
ALX3 [4]
  binding signal: 8.64 upbm affinity estimate (log intensity, higher = more binding, comparable within an allelic series)

## TATAATAA
ALX3 [4]
  binding signal: 8.61 upbm affinity estimate (log intensity, higher = more binding, comparable within an allelic series)

## ACATTTAG
ALX1 [1]
  binding signal: 8.38 upbm affinity estimate (log intensity, higher = more binding, comparable within an allelic series)
ALX1 [2]
  binding signal: 8.16 upbm affinity estimate (log intensity, higher = more binding, comparable within an allelic series)
ALX1 [3]
  binding signal: 8.56 upbm affinity estimate (log intensity, higher = more binding, comparable within an allelic series)

## AATTGGTC
ALX1 [1]
  binding signal: 9.84 upbm affinity estimate (log intensity, higher = more binding, comparable within an allelic series)
ALX1 [2]
  binding signal: 9.58 upbm affinity estimate (log intensity, higher = more binding, comparable within an allelic series)
ALX1 [3]
  binding signal: 10.2 upbm affinity estimate (log intensity, higher = more binding, comparable within an allelic series)

## CGGGTTCC
ALX1 [1]
  binding signal: 6.36 upbm affinity estimate (log intensity, higher = more binding, comparable within an allelic series)
ALX1 [2]
  binding signal: 6.23 upbm affinity estimate (log intensity, higher = more binding, comparable within an allelic series)
ALX1 [3]
  binding signal: 6.28 upbm affinity estimate (log intensity, higher = more binding, comparable within an allelic series)

## CCGAGAGC
ALX1 [1]
  binding signal: 6.61 upbm affinity estimate (log intensity, higher = more binding, comparable within an allelic series)
ALX1 [2]
  binding signal: 6.63 upbm affinity estimate (log intensity, higher = more binding, comparable within an allelic series)
ALX1 [3]
  binding signal: 6.63 upbm affinity estimate (log intensity, higher = more binding, comparable within an allelic series)

## AGCCACAG
ALX1 [1]
  binding signal: 6.62 upbm affinity estimate (log intensity, higher = more binding, comparable within an allelic series)
ALX1 [2]
  binding signal: 6.52 upbm affinity estimate (log intensity, higher = more binding, comparable within an allelic series)
ALX1 [3]
  binding signal: 6.67 upbm affinity estimate (log intensity, higher = more binding, comparable within an allelic series)

## GGACGGCC
ALX1 [1]
  binding signal: 6.43 upbm affinity estimate (log intensity, higher = more binding, comparable within an allelic series)
ALX1 [2]
  binding signal: 6.53 upbm affinity estimate (log intensity, higher = more binding, comparable within an allelic series)
ALX1 [3]
  binding signal: 6.53 upbm affinity estimate (log intensity, higher = more binding, comparable within an allelic series)

## GTAGGTAA
ALX1 [1]
  binding signal: 8.26 upbm affinity estimate (log intensity, higher = more binding, comparable within an allelic series)
ALX1 [3]
  binding signal: 8.54 upbm affinity estimate (log intensity, higher = more binding, comparable within an allelic series)

## CGGACGGA
ALX1 [1]
  binding signal: 6.3 upbm affinity estimate (log intensity, higher = more binding, comparable within an allelic series)
ALX1 [2]
  binding signal: 6.37 upbm affinity estimate (log intensity, higher = more binding, comparable within an allelic series)
ALX1 [3]
  binding signal: 6.28 upbm affinity estimate (log intensity, higher = more binding, comparable within an allelic series)

## AGCAATAT
ALX1 [1]
  binding signal: 8.17 upbm affinity estimate (log intensity, higher = more binding, comparable within an allelic series)
ALX1 [2]
  binding signal: 8.11 upbm affinity estimate (log intensity, higher = more binding, comparable within an allelic series)
ALX1 [3]
  binding signal: 8.09 upbm affinity estimate (log intensity, higher = more binding, comparable within an allelic series)

## AATATTTA
ALX1 [1]
  binding signal: 9.37 upbm affinity estimate (log intensity, higher = more binding, comparable within an allelic series)
ALX1 [2]
  binding signal: 9.47 upbm affinity estimate (log intensity, higher = more binding, comparable within an allelic series)
ALX1 [3]
  binding signal: 9.54 upbm affinity estimate (log intensity, higher = more binding, comparable within an allelic series)

## ACTTATTA
ALX3 [4]
  binding signal: 8.57 upbm affinity estimate (log intensity, higher = more binding, comparable within an allelic series)

## GCACCAGC
ALX1 [1]
  binding signal: 6.41 upbm affinity estimate (log intensity, higher = more binding, comparable within an allelic series)
ALX1 [2]
  binding signal: 6.46 upbm affinity estimate (log intensity, higher = more binding, comparable within an allelic series)
ALX1 [3]
  binding signal: 6.19 upbm affinity estimate (log intensity, higher = more binding, comparable within an allelic series)

## CTGAATTC
ALX1 [1]
  binding signal: 7.73 upbm affinity estimate (log intensity, higher = more binding, comparable within an allelic series)
ALX1 [2]
  binding signal: 7.6 upbm affinity estimate (log intensity, higher = more binding, comparable within an allelic series)
ALX1 [3]
  binding signal: 7.82 upbm affinity estimate (log intensity, higher = more binding, comparable within an allelic series)

## CCACAGGG
ALX3 [4]
  binding signal: 7.75 upbm affinity estimate (log intensity, higher = more binding, comparable within an allelic series)
HOXD13 [5]
  binding signal: 9.71 upbm affinity estimate (log intensity, higher = more binding, comparable within an allelic series)
HOXD13 [6]
  binding signal: 9.49 upbm affinity estimate (log intensity, higher = more binding, comparable within an allelic series)
ALX3 [7]
  binding signal: 7.62 upbm affinity estimate (log intensity, higher = more binding, comparable within an allelic series)
ALX3 [8]
  binding signal: 7.81 upbm affinity estimate (log intensity, higher = more binding, comparable within an allelic series)
HOXD13 [9]
  binding signal: 9.58 upbm affinity estimate (log intensity, higher = more binding, comparable within an allelic series)
ALX3 [10]
  binding signal: 7.81 upbm affinity estimate (log intensity, higher = more binding, comparable within an allelic series)
ALX3 [11]
  binding signal: 7.73 upbm affinity estimate (log intensity, higher = more binding, comparable within an allelic series)

## GGAGAAAC
ALX1 [1]
  binding signal: 6.41 upbm affinity estimate (log intensity, higher = more binding, comparable within an allelic series)
ALX1 [2]
  binding signal: 6.7 upbm affinity estimate (log intensity, higher = more binding, comparable within an allelic series)
ALX1 [3]
  binding signal: 6.58 upbm affinity estimate (log intensity, higher = more binding, comparable within an allelic series)

## CCTTGCCG
ALX1 [1]
  binding signal: 6.69 upbm affinity estimate (log intensity, higher = more binding, comparable within an allelic series)
ALX1 [2]
  binding signal: 6.58 upbm affinity estimate (log intensity, higher = more binding, comparable within an allelic series)
ALX1 [3]
  binding signal: 6.55 upbm affinity estimate (log intensity, higher = more binding, comparable within an allelic series)

## ATGTGTAA
ALX1 [1]
  binding signal: 8.64 upbm affinity estimate (log intensity, higher = more binding, comparable within an allelic series)
ALX1 [2]
  binding signal: 8.5 upbm affinity estimate (log intensity, higher = more binding, comparable within an allelic series)
ALX1 [3]
  binding signal: 8.88 upbm affinity estimate (log intensity, higher = more binding, comparable within an allelic series)

## AGCGCAGC
ALX1 [1]
  binding signal: 6.5 upbm affinity estimate (log intensity, higher = more binding, comparable within an allelic series)
ALX1 [2]
  binding signal: 6.49 upbm affinity estimate (log intensity, higher = more binding, comparable within an allelic series)
ALX1 [3]
  binding signal: 6.42 upbm affinity estimate (log intensity, higher = more binding, comparable within an allelic series)

## AACTAAGT
ALX1 [1]
  binding signal: 8.49 upbm affinity estimate (log intensity, higher = more binding, comparable within an allelic series)
ALX1 [3]
  binding signal: 8.92 upbm affinity estimate (log intensity, higher = more binding, comparable within an allelic series)

## CGCCGAGA
ALX1 [1]
  binding signal: 6.15 upbm affinity estimate (log intensity, higher = more binding, comparable within an allelic series)
ALX1 [2]
  binding signal: 6.32 upbm affinity estimate (log intensity, higher = more binding, comparable within an allelic series)
ALX1 [3]
  binding signal: 6.31 upbm affinity estimate (log intensity, higher = more binding, comparable within an allelic series)

## GTTATACA
ALX1 [1]
  binding signal: 8.24 upbm affinity estimate (log intensity, higher = more binding, comparable within an allelic series)
ALX1 [2]
  binding signal: 8.23 upbm affinity estimate (log intensity, higher = more binding, comparable within an allelic series)
ALX1 [3]
  binding signal: 8.43 upbm affinity estimate (log intensity, higher = more binding, comparable within an allelic series)

## GCTGGCAC
ALX1 [1]
  binding signal: 6.46 upbm affinity estimate (log intensity, higher = more binding, comparable within an allelic series)
ALX1 [2]
  binding signal: 6.45 upbm affinity estimate (log intensity, higher = more binding, comparable within an allelic series)
ALX1 [3]
  binding signal: 6.58 upbm affinity estimate (log intensity, higher = more binding, comparable within an allelic series)

## ACCCCCGC
ALX3 [4]
  binding signal: 7.74 upbm affinity estimate (log intensity, higher = more binding, comparable within an allelic series)
ALX3 [7]
  binding signal: 7.66 upbm affinity estimate (log intensity, higher = more binding, comparable within an allelic series)
PROP1 [12]
  binding signal: 6.56 upbm affinity estimate (log intensity, higher = more binding, comparable within an allelic series)
PROP1 [13]
  binding signal: 6.52 upbm affinity estimate (log intensity, higher = more binding, comparable within an allelic series)
ALX3 [8]
  binding signal: 7.66 upbm affinity estimate (log intensity, higher = more binding, comparable within an allelic series)
ALX3 [10]
  binding signal: 7.68 upbm affinity estimate (log intensity, higher = more binding, comparable within an allelic series)
PROP1 [14]
  binding signal: 6.34 upbm affinity estimate (log intensity, higher = more binding, comparable within an allelic series)
ALX3 [11]
  binding signal: 7.73 upbm affinity estimate (log intensity, higher = more binding, comparable within an allelic series)

## GCACCCCC
ALX3 [4]
  binding signal: 7.73 upbm affinity estimate (log intensity, higher = more binding, comparable within an allelic series)
NKX2-6 [15]
  binding signal: 9.22 upbm affinity estimate (log intensity, higher = more binding, comparable within an allelic series)
ALX3 [7]
  binding signal: 7.8 upbm affinity estimate (log intensity, higher = more binding, comparable within an allelic series)
ALX3 [8]
  binding signal: 7.58 upbm affinity estimate (log intensity, higher = more binding, comparable within an allelic series)
NKX2-6 [16]
  binding signal: 9.15 upbm affinity estimate (log intensity, higher = more binding, comparable within an allelic series)
ALX3 [10]
  binding signal: 7.59 upbm affinity estimate (log intensity, higher = more binding, comparable within an allelic series)
ALX3 [11]
  binding signal: 7.76 upbm affinity estimate (log intensity, higher = more binding, comparable within an allelic series)

Reference: PMC11006913
